Laboratory results taken from the supplement of paper PMC11417369.
Whole data set: some 25,000 sequences, median “ln(normalized median fluorescence intensity)” near 9.7, cut for the highest 2% near 11. For the sample, the highest values were picked, then their nearest neighbours and some sequences at random.

system: PfAP2-HC AP2 domain (GST-tagged); experiment: gcPBM binding intensity (ln(normalized median fluorescence intensity)); higher = stronger DNA binding
In short: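 Probes on an Agilent 4 × 180k array were primer-extended, double-stranded and 36 bp long, taken from intergenic genomic regions, with negative controls added. GST-tagged P. falciparum DNA-binding domains from E. coli, about 25 μg on average, were applied to the array for 1 h in 1× PBS containing 1% milk, 0.2 mg/ml BSA, 0.5% salmon testes DNA and 0.03% Triton X-100. Binding intensity, obtained after Alexa488 anti-GST antibody detection and a 488 nm scan, is the highest Masliner-normalised natural-log median intensity across replicate spots of either probe orientation.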

Sequence | gcPBM binding intensity (ln)
AAAAAAAAAAAAAAAACACACATACACGCACGCACA [CACACA_site7569] | 10.8
TTAACAAATAAACACACACACACACCCAAAAAAAAA [CACACA_site8068] | 11.1
AAAAATATAAACTGCACACACACAAAAAAAGAAAAA [CACACA_site648] | 10.8
TTATATATTTTTATGTGTACTTATATATATATATAT [XGTACX_site6211] | 9.77
AAATTTGGCAAACACACACACACACCCACACCCACA [CACACA_site8095] | 11.4
CCACACTTAAAATACACACACACCAAAAAAAAAAAA [CACACA_site2709] | 11.3
CACAGACACGGACACACACACACACCCACATATATA [CACACA_site4355] | 11.5
TTTTCTAAAAAAAGTTGTACATCTTATTTATATTAT [XGTACX_site295] | 9.63
ATAATATATACGTGTGTGCACATGACAAAAGCATAT | 10.6
ATGCTTTTGTCATGTGCACACACGTATATATTATAT [CACACA_site4163] | 10.3
AAAAAAAAAAAAAACACACACATATAAATATAAATA [CACACA_site6972] | 10.4
TGTATTAATAAAAATACACACATCATATTATATAAA [CACACA_site3534] | 9.73
AATAGTAAAAGATATACACACACCAAAAAATAGAAT [CACACA_site2289] | 11.6
TATATAGGTATATATACACACAACGGTTATAAATAT [CACACA_site4759] | 9.94
ATAAACAATTAACAAACATGCAAATTTTAAATGTGT [TGCATGCA_site919] | 9.68
AGGATATATAAGTATACACACATATTTATATTTATA [CACACA_site6239] | 9.75
ACCATACATACATACACACACACACGCATATTTATA [CACACA_site7386] | 11.2
CACAGATAAATTAACACACACACACCGATATATATA [CACACA_site6049] | 10.5
TTTTATGCATGTGAAGTGCAAAATAAAAAATAAAAT [GTGCAC_site9612] | 9.56
TATCTCATAGTATACACACACACACCCACCCATATA [CACACA_site1739] | 10.7
ATATTAAAGATATATACACACATATTTATAAATATA [CACACA_site7127] | 9.78
TATGTGCCAAGACACACACACATATTTATATTTATA [CACACA_site6360] | 10.2
TCATTCATATGTTACACACACACACCCACATAAAAA [CACACA_site3245] | 11.2

Sequence | gcPBM binding intensity (ln)
AACAAATACAGACACACACACACACTAATAAAAAAA [CACACA_site8067] | 11.6
AATGGTAATCCACATACACACACACCGACACATATA [CACACA_site8876] | 11.1
AAAAAAAAAAAAAACACACACACAAATACAAATGGT [CACACA_site1721] | 10.5
TACATAAATTAAAACACACACACACTAAAAAAAAAA [CACACA_site7130] | 10.5
AGATAAAAAAAGTACACACACACATATATATATATA [CACACA_site3072] | 10.4
AAAAAAAAAACACGCGCACACACACCCACCCACCCA [CACACA_site8689] | 10.9
CATATATAAAAAAACACACACATATATATATATATA [CACACA_site1195] | 10.2
TACCTATACAGACACACACACACACGCCCACAAAAA [CACACA_site6375] | 11.1
ATAGAAATATATATATGTACATATAGATAAATCTAT [XGTACX_site7833] | 9.75
TACATACATACATACACACACACATATATATATATA [CACACA_site42] | 10.2
CATACATATAAACACACACACACACCCACCCACAAA [CACACA_site8059] | 10.6
GAAAATAAAAAATATGAACACACATATATAACAAAA [CACACA_site7975] | 10.5
TTTTTTATATATGTGTGTGTGTGTGTGTCAAGTTTA [GTGCAC_negctrl_site460] | 11.1
GTTATATTCCTACAGAGTACATAAAAATGCACATCA [XGTACX_site1948] | 9.54
TAAGACTATTAAAAAATTGAGTACATGAACTGTTCA [GTGCAC_negctrl_site670] | 9.41
AAAAAGAAAAAAAACACACACAAATATAAATAAATA [CACACA_site1183] | 10.2
TTTTCTTTTTTGAACTGTACGCGTAAATTTAAAAAG [XGTACX_site882] | 9.36
ATTCTATATATATAAACACACAAATATTTTTATATA [CACACA_site1677] | 9.65
TAATTTTTTTTTTTTTTTCATTCTTTTCCTTTGATT [CACACA_negctrl_site1365] | 9.22
AAAAAAGAATAGCACACACACATATATAAATATAAA [CACACA_site4518] | 10.5
TATATAAATAGACACACACACATATAAATATAAATA [CACACA_site6503] | 10.4
ACATACGAAAATTGGAAGGATAGATAAAAAGAAAAT [CACACA_negctrl_site51] | 9.66
